In PubChem BioAssay (EPA / NIEHS):
Records with an inconclusive call do not appear. Calls of active or inactive are those of the source. How the source made its calls, unless noted: active means hit-call score of the fitted dose curve at least 0.9, where 1 is the maximum; inconclusive means response in the unintended direction; inactive means score below 0.9.

Columns and labels:
[1] = target: Cellular tumor antigen p53 (Homo sapiens) (UniProt P04637); test: TOX21_p53_BLA_p3_ratio: Tox21 HCT-116 p53 Agonism Beta-lactamase Assay, Ratio, Phase 3 (AID 2283596)
Chain of Cellular tumor antigen p53 (Homo sapiens) (P04637 whole entry, looked up): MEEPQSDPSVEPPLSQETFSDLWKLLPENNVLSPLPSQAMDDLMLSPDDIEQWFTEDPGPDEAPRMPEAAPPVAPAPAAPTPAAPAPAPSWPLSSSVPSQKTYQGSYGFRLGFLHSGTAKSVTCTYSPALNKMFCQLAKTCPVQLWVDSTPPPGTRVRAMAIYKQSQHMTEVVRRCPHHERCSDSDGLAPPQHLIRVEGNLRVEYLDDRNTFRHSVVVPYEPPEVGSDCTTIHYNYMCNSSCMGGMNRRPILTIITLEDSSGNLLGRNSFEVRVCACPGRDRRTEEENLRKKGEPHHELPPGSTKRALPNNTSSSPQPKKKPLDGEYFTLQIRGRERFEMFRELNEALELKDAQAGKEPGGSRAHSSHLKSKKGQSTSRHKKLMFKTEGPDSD
Procedure, shortened: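 HCT116 p53-bla cells (4000/well) given compound in DMSO (217-fold dilution) after 5 h, incubated 16 h at 37C. CCF4-AM substrate 2 h at room temperature; 460/530 nm emission ratio, gain fitted against DMSO.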

[2] = target: Cellular tumor antigen p53 (Homo sapiens) (UniProt P04637); test: TOX21_p53_BLA_p5_ratio: Tox21 HCT-116 p53 Agonism Beta-lactamase Assay, Ratio, Phase 5 (AID 2283599)
Procedure, shortened: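 Beta-lactamase reporter ratio (blue 460 nm over green 530 nm, 405 nm excitation) after 2 h CCF4-AM loading, in HCT-116 cells exposed 16 h at 37 C to compounds pinned at 217-fold dilution. Increases relative to DMSO baseline scored.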

[3] = TOX21_p53_BLA_p4_viability: Viability Assessment in the Tox21 HCT-116 p53 Agonism Beta-lactamase Assay, Phase 4 (AID 2283597);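 further: hits lower the luminescence signal meaning cytotoxicity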
Procedure, shortened: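 Following a 16 h exposure at 37C, the treated HCT116 wells were first read for the FRET ratio. They were then lysed with CellTiter-Glo, and ATP luminescence was recorded after 30 min at room temperature.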

[4] = TOX21_p53_BLA_p5_viability: Viability Assessment in the Tox21 HCT-116 p53 Agonism Beta-lactamase Assay, Phase 5 (AID 2283600)
Procedure, shortened: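 After the 460/530 nm beta-lactamase measurement, the wells received an ATP-detection luciferase reagent; signal was read 30 min later at RT. Compound treatment lasted 16 h on cells pre-incubated 5 h post-seeding.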

[5] = target: Cellular tumor antigen p53 (Homo sapiens) (UniProt P04637); test: TOX21_p53_BLA_p4_ratio: Tox21 HCT-116 p53 Agonism Beta-lactamase Assay, Ratio, Phase 4 (AID 2283601)
Procedure, shortened: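 Signal is the blue/green (460nm/530nm) ratio of cleaved versus uncleaved CCF4-AM substrate, read after 2 h substrate loading. Cells were HCT116 carrying the p53-responsive beta-lactamase reporter, dosed 16 h at 37C, 5% CO2; CellTiter-Glo measured in parallel.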

PGR (gene 5241) [6] = target: PGR (gene 5241) (UniProt P06401); test: TOX21_PR_BLA_Followup_Agonist_ratio: Tox21 HEK293 Progesterone Receptor (PR) Agonism Beta-lactamase Follow-Up Assay, Ratio (AID 2283933)
Chain of PGR (gene 5241) (P06401 whole entry, looked up): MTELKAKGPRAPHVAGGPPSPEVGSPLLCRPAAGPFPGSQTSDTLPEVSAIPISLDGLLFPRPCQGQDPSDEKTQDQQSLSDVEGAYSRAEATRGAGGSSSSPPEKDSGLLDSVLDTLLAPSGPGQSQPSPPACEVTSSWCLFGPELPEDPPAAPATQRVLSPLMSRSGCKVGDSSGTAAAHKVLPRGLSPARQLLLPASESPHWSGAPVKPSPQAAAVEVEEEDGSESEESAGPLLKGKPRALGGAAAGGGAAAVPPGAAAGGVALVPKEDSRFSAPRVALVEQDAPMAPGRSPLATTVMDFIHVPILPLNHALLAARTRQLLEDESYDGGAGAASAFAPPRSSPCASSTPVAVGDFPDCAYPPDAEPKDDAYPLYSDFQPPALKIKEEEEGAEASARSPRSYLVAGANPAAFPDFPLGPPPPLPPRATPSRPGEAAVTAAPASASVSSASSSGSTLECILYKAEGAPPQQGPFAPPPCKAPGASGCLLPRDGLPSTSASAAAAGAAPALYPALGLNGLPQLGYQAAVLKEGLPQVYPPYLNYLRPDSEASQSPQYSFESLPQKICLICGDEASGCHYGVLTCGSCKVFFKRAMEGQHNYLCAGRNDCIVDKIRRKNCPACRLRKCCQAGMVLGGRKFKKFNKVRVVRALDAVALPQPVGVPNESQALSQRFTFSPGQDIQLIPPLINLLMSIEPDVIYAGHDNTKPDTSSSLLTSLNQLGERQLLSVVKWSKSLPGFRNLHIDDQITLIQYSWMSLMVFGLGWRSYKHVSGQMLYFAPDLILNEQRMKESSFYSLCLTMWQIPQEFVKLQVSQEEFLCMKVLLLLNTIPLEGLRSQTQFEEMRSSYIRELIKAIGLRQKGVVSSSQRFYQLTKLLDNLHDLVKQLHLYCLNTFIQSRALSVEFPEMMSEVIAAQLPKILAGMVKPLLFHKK
Procedure, shortened: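 PR-UAS-bla HEK293T cells in medium with 2% charcoal-stripped FBS were dosed after 6 h plating and incubated 16 h at 37C. LiveBLAzer FRET substrate was added for 2 h at room temperature. Cleaved/uncleaved substrate ratio fitted against DMSO; CellTiter-Glo viability run in the same wells.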

PGR (gene 5241) [7] = target: PGR (gene 5241) (UniProt P06401); test: TOX21_PR_BLA_Followup_Antagonist_ratio: Tox21 HEK293 Progesterone Receptor (PR) Antagonism Beta-lactamase Follow-Up Assay, Ratio (AID 2283934)
Procedure, shortened: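 PR-UAS-bla HEK293T cells, 3,000/well in 2% charcoal-stripped FBS, given compound plus 1nM R5020 agonist for 16 hr at 37C. Beta-lactamase FRET substrate 2 hours, ratio cleaved/uncleaved fluorescence; viability by CellTiter-Glo in same wells.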

[8] = TOX21_PR_BLA_Followup_Agonist_viability: Viability Assessment in the Tox21 HEK293 Progesterone Receptor (PR) Agonism Beta-lactamase Follow-Up Assay (AID 2283935);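 further: signal loss means lower viability so actives are cytotoxic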
Procedure, shortened: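 PR-UAS-bla HEK293T cells in 2% charcoal-stripped FBS medium, plated 6 hr before compound addition, exposed 16 hr at 37C. Viability read by CellTiter-Glo ATP luminescence after 30 min at room temperature, in the same wells as the beta-lactamase readout.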

[9] = TOX21_PR_BLA_Followup_Antagonist_viability: Viability Assessment in the Tox21 HEK293 Progesterone Receptor (PR) Antagonism Beta-lactamase Follow-Up Assay (AID 2283936);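 further: hits lower the luminescence signal meaning cytotoxicity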
Procedure, shortened: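 PR-UAS-bla HEK293T cells (3,000/well, 2% charcoal-stripped FBS) given compound plus R5020 agonist, 16 h at 37C. CellTiter-Glo added after bla read, 30 min at room temperature; luminescence loss indicates cytotoxicity.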

PGR (gene 5241) [10] = target: PGR (gene 5241) (UniProt P06401); test: TOX21_PR_LUC_Followup_Agonist: Tox21 HEK293 Progesterone Receptor (PR) Agonism Luciferase Follow-Up Assay (AID 2283937; active means hit-call score of the fitted dose curve at least 0.9, where 1 is the maximum; inactive means score below 0.9)
Procedure, shortened: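 HEK293-PR-A-luc cells, conditioned 5 days in 10% charcoal-stripped FBS medium, seeded 3,000/well for 5 h, then compound-treated 16 h at 37C. ONE-Glo luminescence read after 30 min at room temperature; gain of signal versus DMSO.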

PGR (gene 5241) [11] = target: PGR (gene 5241) (UniProt P06401); test: TOX21_PR_LUC_Followup_Antagonist: Tox21 HEK293 Progesterone Receptor (PR) Antagonism Luciferase Follow-Up Assay (AID 2283938);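 further: curve fitted upward as signal gain over DMSO baseline despite antagonist label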
Procedure, shortened: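 Luminescence from ONE-Glo was measured 30 min after reagent addition, following 16 h exposure of HEK293-PR-A-luc cells (3,000/well, plated 5 h earlier) to DMSO-dissolved compounds at 37C; DMSO served as baseline.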

[12] = TOX21_PR_LUC_Followup_Antagonist_viability: Viability Assessment in the Tox21 HEK293 Progesterone Receptor (PR) Antagonism Luciferase Follow-Up Assay (AID 2283940)
Procedure, shortened: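 HEK293-PR-A-luc cells kept in charcoal-stripped FBS medium were plated 5 h before compound addition, then exposed 16 h at 37C; viability read as cellular ATP by luciferase luminescence, loss of signal indicating cytotoxicity.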

[13] = TOX21_PR_LUC_Followup_Agonist_viability: Viability Assessment in the Tox21 HEK293 Progesterone Receptor (PR) Agonism Luciferase Follow-Up Assay (AID 2283941);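 further: loss of signal means cytotoxicity so actives lower viability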
Procedure, shortened: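 HEK293-PR-A-luc cells, kept in 10% charcoal-stripped FBS medium, were treated with compounds for 16 h at 37C. Viability read as cellular ATP by luciferase-coupled luminescence; loss of signal indicates cytotoxicity.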

Measured: outcome

CN(C)CCN(Cc1ccccc1)c1ccccn1
inactive: [1] | [2]

O=C1CCCc2ccccc21
inactive: [1] | [3] | [4] | [5]

CN1CCN(C2=Nc3cc(F)ccc3Cc3ccccc32)CC1
not listed: [2] | [4] | [5]
inactive: all other assays above

CC(C)NCC(O)COc1ccccc1-n1cccc1 (configuration not stated)
inactive: [1] | [2] | [4] | [5]

COc1ccc(CCC(=O)c2c(O)cc(O[C@@H]3O[C@H](CO)[C@@H](O)[C@H](O)[C@H]3O[C@@H]3O[C@@H](C)[C@H](O)[C@@H](O)[C@H]3O)cc2O)cc1O
inactive: [1] | [2] | [4] | [5]

CCCCCC/C=C/C(=O)OC
inactive: [1] | [2]

C[N+]1(C)CCN(CC(O)(c2ccccc2)C2CCCCC2)CC1 (configuration not stated)
inactive: [1] | [3] | [4]

CCOC(=O)c1ccc(OC(=O)CCCCCN=C(N)N)cc1
inactive: [1] | [2] | [4]

NS(=O)(=O)c1ccccc1Cl
inactive: [1] | [3] | [4] | [5]

CCCCOCCCC
inactive: [1] | [3] | [4] | [5]

CN(C)CCCNCCCN
inactive: [1] | [2] | [4] | [5]

Cc1nc(-c2ccc(Cl)cc2)oc1COC(C)(C)C(=O)O
inactive: [1] | [2] | [4] | [5]

C[C@H]1O[C@H](O[C@H]2[C@H](O)[C@@H](O)[C@@H](O[C@H]3[C@H](O)[C@@H](O)[C@H](O)O[C@@H]3CO)O[C@@H]2CO)[C@H](O)[C@@H](O)[C@@H]1N[C@H]1C=C(CO)[C@@H](O)[C@H](O)[C@H]1O
inactive: [1] | [2] | [4] | [5]
